Assay [1] addresses Serine/threonine-protein kinase MARK2 (Homo sapiens) (UniProt Q7KZI7). Particulars: at 1 µM.
The target of assay [2] is PAS domain-containing serine/threonine-protein kinase (Homo sapiens) (UniProt Q96RG2). Particulars: at 0.1 µM.
The target is the same in assay [3]. Particulars: at 1 µM.
Assay [4] addresses Phosphorylase b kinase gamma catalytic chain, skeletal muscle/heart isoform (Homo sapiens) (UniProt Q16816). Particulars: at 0.1 µM.
Assay [5] has the same target. Particulars: at 1 µM.
The target in assay [6] is T1, Phosphorylase b kinase gamma catalytic chain, liver/testis isoform (Homo sapiens) (UniProt P15735).
T1 sequence (whole entry): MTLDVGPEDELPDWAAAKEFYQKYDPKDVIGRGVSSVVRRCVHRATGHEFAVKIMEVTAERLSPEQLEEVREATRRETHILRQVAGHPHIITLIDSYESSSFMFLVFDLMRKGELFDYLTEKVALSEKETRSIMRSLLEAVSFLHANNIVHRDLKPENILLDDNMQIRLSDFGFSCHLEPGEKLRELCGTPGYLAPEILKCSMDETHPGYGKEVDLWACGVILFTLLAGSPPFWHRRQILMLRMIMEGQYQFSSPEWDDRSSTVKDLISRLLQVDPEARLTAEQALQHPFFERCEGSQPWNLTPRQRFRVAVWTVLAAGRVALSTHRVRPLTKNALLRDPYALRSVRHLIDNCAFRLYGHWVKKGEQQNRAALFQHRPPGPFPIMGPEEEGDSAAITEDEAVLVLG
The settings on record: at 0.1 µM.

For assay [7], the target named is T1, Phosphorylase b kinase gamma catalytic chain, liver/testis isoform (Homo sapiens). The settings on record: at 1 µM.
Assay [8] has as its target Serine/threonine-protein kinase pim-1 (Homo sapiens) (UniProt P11309). The settings on record: at 0.1 µM.
The target is the same in assay [9]. Particulars: at 1 µM.
Assay [10] concerns the target Serine/threonine-protein kinase pim-2 (Homo sapiens) (UniProt Q9P1W9). The settings on record: at 0.1 µM.
For assay [11] the target is unchanged. The settings on record: at 1 µM.
Assay [12] addresses Serine/threonine-protein kinase pim-3 (Homo sapiens) (UniProt Q86V86). Particulars: at 0.1 µM.
For assay [13] the target is unchanged. Particulars: at 1 µM.
Assay [14] deals with T2, MAP kinase-activated protein kinase 5 (Homo sapiens) (UniProt Q8IW41).
T2 sequence (whole entry): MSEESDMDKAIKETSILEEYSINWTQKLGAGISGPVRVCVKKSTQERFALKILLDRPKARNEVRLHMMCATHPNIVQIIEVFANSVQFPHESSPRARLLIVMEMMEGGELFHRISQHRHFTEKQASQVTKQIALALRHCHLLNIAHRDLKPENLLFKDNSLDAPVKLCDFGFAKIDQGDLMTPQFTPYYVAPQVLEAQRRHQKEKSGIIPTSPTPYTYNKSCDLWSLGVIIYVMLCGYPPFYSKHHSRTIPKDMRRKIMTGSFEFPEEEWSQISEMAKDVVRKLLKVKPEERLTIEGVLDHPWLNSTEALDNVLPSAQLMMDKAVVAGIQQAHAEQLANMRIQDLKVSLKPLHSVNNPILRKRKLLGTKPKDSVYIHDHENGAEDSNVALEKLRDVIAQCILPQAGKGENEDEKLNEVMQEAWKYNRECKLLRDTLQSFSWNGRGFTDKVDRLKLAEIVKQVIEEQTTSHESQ
The settings on record: at 0.1 µM.

Assay [15] addresses T2, MAP kinase-activated protein kinase 5 (Homo sapiens). Particulars: at 1 µM.
Assay [16] deals with Serine/threonine-protein kinase SIK1 (Homo sapiens) (UniProt P57059). Particulars: at 0.1 µM.
Chain of Serine/threonine-protein kinase SIK1 (Homo sapiens) (P57059 whole entry): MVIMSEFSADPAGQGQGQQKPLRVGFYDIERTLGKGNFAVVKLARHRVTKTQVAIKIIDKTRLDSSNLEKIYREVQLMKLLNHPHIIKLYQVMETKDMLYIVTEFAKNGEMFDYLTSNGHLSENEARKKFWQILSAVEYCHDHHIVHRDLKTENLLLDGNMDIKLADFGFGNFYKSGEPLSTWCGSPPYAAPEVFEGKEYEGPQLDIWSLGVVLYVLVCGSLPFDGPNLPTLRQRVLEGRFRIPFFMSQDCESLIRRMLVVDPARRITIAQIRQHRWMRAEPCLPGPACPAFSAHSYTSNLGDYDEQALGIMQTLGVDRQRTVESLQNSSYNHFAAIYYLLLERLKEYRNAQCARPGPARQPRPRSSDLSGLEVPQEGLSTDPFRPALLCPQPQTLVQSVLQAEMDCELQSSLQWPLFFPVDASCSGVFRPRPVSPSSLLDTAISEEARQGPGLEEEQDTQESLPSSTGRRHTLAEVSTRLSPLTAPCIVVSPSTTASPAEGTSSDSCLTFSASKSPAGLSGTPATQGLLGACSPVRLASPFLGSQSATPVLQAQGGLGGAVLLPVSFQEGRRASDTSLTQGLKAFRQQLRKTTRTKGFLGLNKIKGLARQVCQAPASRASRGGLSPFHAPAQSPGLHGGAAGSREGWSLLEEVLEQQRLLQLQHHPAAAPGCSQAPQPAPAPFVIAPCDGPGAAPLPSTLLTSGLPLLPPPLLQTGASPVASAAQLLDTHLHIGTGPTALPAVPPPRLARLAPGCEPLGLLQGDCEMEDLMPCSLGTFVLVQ
For assay [17] the target is unchanged. The settings on record: at 1 µM.
Assay [18] concerns the target Serine/threonine-protein kinase SIK2 (Homo sapiens) (UniProt Q9H0K1). The settings on record: at 0.1 µM.
The target is the same in assay [19]. The settings on record: at 1 µM.
In assay [20] the target is T3, Serine/threonine-protein kinase TBK1 (Homo sapiens) (UniProt Q9UHD2).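 Note: values are the mean TBK1 inhibition, taken from the GSK PKIS screening data.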
T3 sequence (whole entry): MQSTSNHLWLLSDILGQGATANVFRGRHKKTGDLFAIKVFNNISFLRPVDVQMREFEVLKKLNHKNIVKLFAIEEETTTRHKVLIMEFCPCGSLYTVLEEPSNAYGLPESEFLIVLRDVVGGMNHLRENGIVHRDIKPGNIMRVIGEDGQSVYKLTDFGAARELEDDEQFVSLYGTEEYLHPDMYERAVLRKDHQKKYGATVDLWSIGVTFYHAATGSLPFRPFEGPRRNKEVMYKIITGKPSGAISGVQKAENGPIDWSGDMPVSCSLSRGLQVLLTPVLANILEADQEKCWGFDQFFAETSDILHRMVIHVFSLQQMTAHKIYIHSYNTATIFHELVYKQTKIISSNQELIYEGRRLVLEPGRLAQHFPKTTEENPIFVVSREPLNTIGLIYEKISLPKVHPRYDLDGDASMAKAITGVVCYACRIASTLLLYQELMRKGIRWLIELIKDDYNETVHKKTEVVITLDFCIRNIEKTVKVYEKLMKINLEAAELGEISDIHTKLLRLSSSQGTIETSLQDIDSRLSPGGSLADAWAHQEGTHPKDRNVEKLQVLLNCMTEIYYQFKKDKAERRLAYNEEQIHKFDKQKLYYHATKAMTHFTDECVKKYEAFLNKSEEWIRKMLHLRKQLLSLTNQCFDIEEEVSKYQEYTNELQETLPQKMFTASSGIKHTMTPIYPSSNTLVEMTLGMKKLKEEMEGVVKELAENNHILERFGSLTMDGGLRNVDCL
The settings on record: at 0.1 µM.

Chain of Serine/threonine-protein kinase MARK2 (Homo sapiens) (Q7KZI7 whole entry, the tested form may be a part): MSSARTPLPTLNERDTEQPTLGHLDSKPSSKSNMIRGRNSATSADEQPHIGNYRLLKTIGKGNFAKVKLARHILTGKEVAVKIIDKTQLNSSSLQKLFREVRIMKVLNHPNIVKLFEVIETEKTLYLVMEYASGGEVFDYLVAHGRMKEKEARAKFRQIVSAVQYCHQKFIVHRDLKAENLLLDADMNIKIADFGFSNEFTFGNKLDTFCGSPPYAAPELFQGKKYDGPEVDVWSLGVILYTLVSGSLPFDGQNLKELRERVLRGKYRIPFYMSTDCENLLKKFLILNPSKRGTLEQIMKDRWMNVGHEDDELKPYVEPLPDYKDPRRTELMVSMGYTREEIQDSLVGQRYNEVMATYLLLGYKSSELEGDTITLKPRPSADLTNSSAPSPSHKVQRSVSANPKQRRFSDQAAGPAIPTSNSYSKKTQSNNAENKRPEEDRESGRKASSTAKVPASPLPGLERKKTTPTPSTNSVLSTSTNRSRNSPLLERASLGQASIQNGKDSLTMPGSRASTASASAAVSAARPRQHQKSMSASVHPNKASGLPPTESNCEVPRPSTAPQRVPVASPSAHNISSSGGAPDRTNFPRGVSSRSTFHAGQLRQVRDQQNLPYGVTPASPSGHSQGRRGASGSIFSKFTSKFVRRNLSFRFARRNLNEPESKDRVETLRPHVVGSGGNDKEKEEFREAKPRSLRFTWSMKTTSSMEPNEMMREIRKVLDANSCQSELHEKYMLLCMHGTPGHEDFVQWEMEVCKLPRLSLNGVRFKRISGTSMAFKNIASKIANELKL
Chain of Phosphorylase b kinase gamma catalytic chain, skeletal muscle/heart isoform (Homo sapiens) (Q16816 whole entry, looked up, canonical isoform): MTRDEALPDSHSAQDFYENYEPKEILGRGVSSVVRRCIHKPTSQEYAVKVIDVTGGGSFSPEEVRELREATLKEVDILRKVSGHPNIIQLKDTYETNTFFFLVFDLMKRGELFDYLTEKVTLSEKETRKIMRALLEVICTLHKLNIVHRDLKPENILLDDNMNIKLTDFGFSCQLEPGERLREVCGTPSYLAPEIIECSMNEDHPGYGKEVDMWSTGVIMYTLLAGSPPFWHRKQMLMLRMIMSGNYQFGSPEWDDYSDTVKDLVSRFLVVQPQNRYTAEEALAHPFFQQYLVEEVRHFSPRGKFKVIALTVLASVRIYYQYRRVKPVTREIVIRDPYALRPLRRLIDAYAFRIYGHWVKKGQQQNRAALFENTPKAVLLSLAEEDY
Chain of Serine/threonine-protein kinase pim-2 (Homo sapiens) (Q9P1W9 whole entry, looked up): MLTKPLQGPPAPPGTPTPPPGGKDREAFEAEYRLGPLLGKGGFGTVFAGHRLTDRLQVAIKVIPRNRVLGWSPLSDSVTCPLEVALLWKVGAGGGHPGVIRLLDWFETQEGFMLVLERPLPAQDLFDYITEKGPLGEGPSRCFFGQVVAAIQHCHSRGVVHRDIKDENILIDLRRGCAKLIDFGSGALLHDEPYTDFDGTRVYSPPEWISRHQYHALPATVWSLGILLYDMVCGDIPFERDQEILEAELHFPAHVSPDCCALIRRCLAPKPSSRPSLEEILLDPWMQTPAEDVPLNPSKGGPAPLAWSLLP
Chain of Serine/threonine-protein kinase SIK2 (Homo sapiens) (Q9H0K1 whole entry, looked up): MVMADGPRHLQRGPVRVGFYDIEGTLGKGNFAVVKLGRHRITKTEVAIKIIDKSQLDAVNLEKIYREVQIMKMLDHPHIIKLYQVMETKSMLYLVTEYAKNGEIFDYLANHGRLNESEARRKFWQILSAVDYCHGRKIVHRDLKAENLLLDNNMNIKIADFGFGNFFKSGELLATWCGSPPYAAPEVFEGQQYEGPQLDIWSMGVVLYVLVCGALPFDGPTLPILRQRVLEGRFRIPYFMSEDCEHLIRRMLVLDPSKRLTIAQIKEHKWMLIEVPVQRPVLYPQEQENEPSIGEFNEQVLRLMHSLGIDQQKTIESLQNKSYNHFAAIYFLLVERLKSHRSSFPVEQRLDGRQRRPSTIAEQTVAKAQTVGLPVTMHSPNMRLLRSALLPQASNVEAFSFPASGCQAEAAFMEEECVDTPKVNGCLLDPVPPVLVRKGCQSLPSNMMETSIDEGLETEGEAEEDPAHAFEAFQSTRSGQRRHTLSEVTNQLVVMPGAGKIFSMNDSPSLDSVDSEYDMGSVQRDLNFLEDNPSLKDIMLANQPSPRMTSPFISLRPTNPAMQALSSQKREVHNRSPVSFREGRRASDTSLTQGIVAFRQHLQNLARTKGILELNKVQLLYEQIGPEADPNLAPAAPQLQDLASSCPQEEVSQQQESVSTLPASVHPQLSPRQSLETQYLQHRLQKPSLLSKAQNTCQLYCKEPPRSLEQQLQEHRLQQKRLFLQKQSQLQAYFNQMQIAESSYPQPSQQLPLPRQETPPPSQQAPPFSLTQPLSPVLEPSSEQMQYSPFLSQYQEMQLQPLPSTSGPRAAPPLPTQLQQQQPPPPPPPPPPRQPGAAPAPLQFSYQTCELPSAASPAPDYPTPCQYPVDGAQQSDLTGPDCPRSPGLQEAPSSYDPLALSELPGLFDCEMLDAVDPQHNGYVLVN
Chain of Serine/threonine-protein kinase pim-1 (Homo sapiens) (P11309 whole entry, looked up): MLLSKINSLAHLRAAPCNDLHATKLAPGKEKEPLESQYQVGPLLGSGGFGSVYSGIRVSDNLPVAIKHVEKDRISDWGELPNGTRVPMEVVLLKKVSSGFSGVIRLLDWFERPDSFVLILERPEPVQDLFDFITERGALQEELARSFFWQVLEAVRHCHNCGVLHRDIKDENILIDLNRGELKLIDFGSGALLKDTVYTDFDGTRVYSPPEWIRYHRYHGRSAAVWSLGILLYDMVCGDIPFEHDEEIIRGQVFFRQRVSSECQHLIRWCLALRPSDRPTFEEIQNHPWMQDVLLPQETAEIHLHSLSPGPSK

As to `CCn1c(-c2nonc2N)nc2c(C#CC(C)(C)O)nc(O[C@@H](CN)c3ccccc3)cc21`, the inhibition in assay [1] was 90.5%; in assay [2], 0.53%; in assay [3], 15.9%; in [4] it was 1.61%; in [5] it was 12.3%; in assay [6] it was -3.09%. Also, the inhibition was -0.93% in [7]; 4.64% in assay [8]; 35.2% in assay [9]; 2.45% in [10]; 20.6% in assay [11]; 4.66% in [12]. The inhibition in [13] was 39%; in [14], -0.85%; in assay [15], -1.11%; in assay [16], -0.97%; in [17] it was 8.3%; in assay [18], -0.81%. The inhibition in assay [19] stood at 14.8%; in [20], 20.9%.
As to `Fc1ccc(-c2ncn(C3CCNCC3)c2-c2ccnc(Oc3ccccc3)n2)cc1`, the inhibition in [1] was -1.83%; in assay [2], 0.55%; in assay [3] it was -1%; in assay [4], 3.99%; in [5], 2.25%; in assay [6] it was 1.69%. For the same compound, the inhibition in [7] was 1.14%; in assay [8], -1.15%; in assay [9], -0.11%; in [10], -3.22%; in assay [11] it was -3.69%; in assay [12] it was -0.25%. The inhibition in [13] was -0.02%; in assay [14] it was 0.89%; in assay [15], 1.1%; in [16] it was 2.14%; in assay [17], 8.86%; in assay [18] it was -0.18%. Moreover, the inhibition in assay [19] turned out to be 7.64%; in assay [20] it was 0.83%.
For the compound `COc1cccc(COc2cc(-n3cnc4ccccc43)sc2C(N)=O)c1`, the inhibition in assay [1] is -1.4%; in [2] it was 1.11%; in [3], 1.08%; in assay [4], 2.26%; in assay [5], 3.47%; in assay [6] it was 1.62%. The inhibition in assay [7] was 0.45%; in assay [8] it was 0.5%; in assay [9] it was 0.84%; in [10], 0.51%; in assay [11], 1.31%; in [12] it was 0.12%. Moreover, the inhibition in [13] is 0.33%; in assay [14], 0.16%; in [15] it was -0.81%; in assay [16], -0.86%; in assay [17] it was 3.4%; in [18], -0.88%. In addition, the inhibition was -4.75% in [19] and -1.18% in assay [20].
Turning to `CCn1c(-c2nonc2N)nc2c(C#CC(C)(C)O)ncc(OC[C@@H]3CCCN3)c21`, the inhibition in assay [1] was found to be 51.9%; in [2], 0.57%; in assay [3] it was 7.61%; in assay [4] it was 1.02%; in [5], 2.21%; in assay [6], 1.45%. For the same compound, the inhibition is 1.65% in assay [7]; 1.6% in assay [8]; 7.63% in [9]; 1.1% in [10]; 7.09% in [11]; 1.81% in [12]. Also, the inhibition was 10.1% in assay [13]; 0.11% in assay [14]; 0.32% in assay [15]; 1.03% in [16]; 4.19% in assay [17]; -4.09% in assay [18]. For the same compound, the values for the inhibition in assay [19] and in assay [20] were 6.59% and 5.1%, respectively.
Consider `COc1cc(C=NNc2ncnc3c2cnn3Cc2ccccc2)ccc1O`, for which the inhibition in assay [1] is 4.82%; in assay [2] it was -0.31%; in assay [3] it was 0.37%; in assay [4], -1.3%; in [5], 2.64%; in assay [6], -7.11%. Further, the inhibition in assay [7] was -6.49%; in assay [8] it was -0.98%; in assay [9], 1.73%; in assay [10], 0.65%; in assay [11], 4.62%; in assay [12], 1.07%. For the same compound, the inhibition in assay [13] was 5.08%; in [14], -1.78%; in assay [15] it was -1.84%; in assay [17], -3.99%; in [18], -6%; in assay [20], 0.04%.
With `Nc1nonc1-c1nc2cnccc2n1C1CCCCC1`, the inhibition in assay [1] was 21.9%; in [2], 1.01%; in assay [3], 12.9%; in assay [4], -3.58%; in assay [5], 8.25%; in [6], -4.48%. Also, the inhibition in assay [7] is -2.24%; in [8], 29.8%; in [9] it was 79.2%; in assay [10], 5.24%; in assay [11], 37.5%; in assay [12], 11.4%. The inhibition in assay [13] is 56.9%; in [14] it was -0.83%; in assay [15], -1.13%; in assay [16], -4.72%; in assay [17], -3.76%; in [18], -6.25%. In addition, the inhibition came out at 9.23% in assay [19] and 3.95% in assay [20].
In the case of `CCn1c(-c2nonc2N)nc2c(C#CC(C)(C)O)ncc(OCC3CCNCC3)c21`, the inhibition turned out to be 46.5% in assay [1]; 0.98% in assay [2]; 12.8% in assay [3]; 2.88% in assay [4]; 9.61% in assay [5]; 4.03% in assay [6]. Moreover, the inhibition in assay [7] is 6.94%; in [8], 2.14%; in assay [9] it was 17.3%; in assay [10], -3.05%; in [11] it was 3.34%; in assay [12], 3.02%. The inhibition in assay [13] came out at 21%; in assay [14], 1.57%; in [15], 2.94%; in assay [16], 4.3%; in assay [17], 18%; in assay [18], 3.58%. Also, the inhibition in assay [19] was found to be 18.4%; in assay [20] it was 5.26%.

One may read the inhibition as the relative decrease from the control value, in per cent.

Source of the values: ChEMBL document CHEMBL1961873, “Compounds: GSK PKIS; Assays: Nanosyn kinase panel” (2012).
